Results taken from PubChem BioAssay (NCI).
Compounds without any hit were thinned out: in the full panel of roughly 83,000, 20% have a hit.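 Plates (96-well) were seeded with cells, treated with compound at one concentration, and incubated for 48 hours before percent growth was determined.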 Calls of active or inactive are those of the source. How the source made its calls: active means growth percent below 10; inactive means the rest.

Tests used:
Experiment in all cases: NCI-60 one-dose screen, 48 h (100 = growth as untreated, 0 = no growth, -100 = all killed)
Conditions in all cases: 10 µM unless noted
[1] = test system: T-47D breast
[2] = test system: BT-549 breast
[3] = test system: MDA-MB-435 melanoma
[4] = test system: SW-620 colon
[5] = test system: MCF7 breast
[6] = test system: HCT-116 colon
[7] = test system: HCC-2998 colon
[8] = test system: KM12 colon

Measured: growth

CCC(C)[C@H](NC(=O)Nc1cc(C(F)(F)F)cc(C(F)(F)F)c1)C(=O)N[C@@H](Cc1cn(C)cn1)C(=O)OC (some centres not stated)
active: [1] -63.1% [100 µM] | [2] -94.5% [100 µM] | [3] -91.6% [100 µM] | [4] -58.3% [100 µM] | [5] -60.1% [100 µM] | [6] -93.1% [100 µM] | [7] -89.9% [100 µM]

Cc1sc(NC(=O)c2ccc(C(C)(C)C)cc2)c(C(=O)O)c1C
inactive: [1] 87.5% | [2] 88.8% | [3] 96.1% | [4] 60% | [5] 62.2% | [6] 45.3% | [7] 71.2% | [8] 28.8%

CC[N+](C)(C)N
inactive: [1] 103% | [2] 105% | [3] 109% | [4] 105% | [5] 91.7% | [6] 99% | [7] 113% | [8] 107%

COc1ccc2sc(-n3nc4nc5n(c(=O)c4c3N)-c3ccccc3Sc3ccccc3-5)nc2c1
inactive: [1] 29.2% | [2] 73.2% | [3] 79.5% | [4] 95.6% | [5] 54.2% | [6] 65.7% | [7] 93.6% | [8] 81.4%

CC(C)(C)C(=O)CCCCCCCC/C=C/CCCC(O)c1ccco1 (configuration not stated)
inactive: [1] 104% | [2] 105% | [3] 113% | [4] 113% | [5] 105% | [6] 109% | [7] 88.6% | [8] 113%

COC(=O)C(N)CC(C)C (configuration not stated)
inactive: [1] 92% | [2] 97.9% | [3] 106% | [4] 103% | [5] 98.3% | [6] 93.5% | [7] 111% | [8] 93.8%

O=C(N/N=C/c1ccccc1Cl)c1cccc2ccccc12
inactive: [1] 98.5% | [2] 117% | [3] 105% | [4] 105% | [5] 90.9% | [6] 102% | [7] 110% | [8] 97.3%

C=C(NC(=O)[C@H](C(C)C)N(C)c1cccc2[nH]ccc12)C(=O)OC
inactive: [1] 95.4% | [2] 95.3% | [3] 102% | [4] 110% | [5] 99.6% | [6] 94.1% | [7] 113% | [8] 109%

COc1ccc(-c2nnc(SCC(=O)Nc3ccc(C(=O)/C=C/c4cc(OC)c(OC)c(OC)c4)cc3)n2-c2ccccc2)cc1OC
inactive: [4] 12.2% [100 µM]
active: [1] -43.3% [100 µM] | [2] -94.7% [100 µM] | [3] -16.1% [100 µM] | [5] 1.19% [100 µM] | [6] -84.5% [100 µM] | [7] 8.22% [100 µM]

COC1(OC)N=C(N)C2(C#N)C3(C(=O)Nc4ccccc43)C12C#N (configuration not stated)
inactive: [1] 95.8% | [2] 62.5% | [3] 91.7% | [4] 94.9% | [5] 86.7% | [6] 81.6% | [7] 103% | [8] 101%

COc1ccc(Cn2cc3c(c2-c2ccc(O)cc2)CCc2cnoc2-3)cc1
inactive: [1] 50% | [2] 44.4% | [4] 22.5% | [5] 14.7% | [6] 11.1% | [8] 11.8%
active: [3] -39.4% | [7] -21.1%

CCOC(=O)NC1=NCC(C)(C)S1
inactive: [1] 93.8% | [2] 106% | [3] 100% | [4] 103% | [5] 100% | [6] 105% | [7] 98.3% | [8] 101%

c1cc(C2CCCCC2)ccc1OCCCCCCN1CCNCC1
inactive: [1] 22.8% | [2] 83% | [3] 42.1% | [7] 12.9%
active: [4] -37.7% | [5] -31.3% | [6] -61.7% | [8] 6.42%

CCOC(=O)C1=C(C(F)(F)F)NC(=O)NC1CN1C(=O)c2ccccc2C1=O (configuration not stated)
inactive: [1] 111% | [2] 108% | [3] 108% | [4] 105% | [5] 108% | [6] 112% | [7] 101% | [8] 115%

Cc1c(Cc2ccccc2)c(=O)oc2c(C)c(OCc3n[nH]c(=S)o3)ccc12
inactive: [1] 53.1% | [2] 96.9% | [3] 61.5% | [5] 14.5% | [7] 94.9% | [8] 43.1%
active: [4] -7.67% | [6] 6.37%

CCCCCc1ccnc(CC(=O)c2ccc(OC)cc2)c1
inactive: [1] 82.3% | [2] 93.8% | [3] 102% | [4] 88.4% | [5] 87.4% | [6] 78.2% | [7] 101% | [8] 99.9%

NC(CSC(c1ccccc1)(c1ccccc1)c1ccccc1)C(=O)NCC(=O)O (configuration not stated)
active: [3] -5.86%
inactive: [1] 96.1% | [2] 70.4% | [4] 41.6% | [5] 45% | [6] 40.8% | [7] 28% | [8] 77.5%

O=C1CCNC1
inactive: [1] 107% | [2] 105% | [3] 104% | [4] 103% | [5] 103% | [6] 105% | [7] 118% | [8] 111%

CCCC(=O)NNc1[nH]c(-c2cc(OC)c(OC)c(OC)c2)cc1C(=O)OCC
inactive: [1] 82.1% | [2] 100% | [3] 101% | [4] 109% | [5] 117% | [6] 93% | [7] 95.3% | [8] 125%

CC(O)CN(CC(C)O)N(CC(C)O)CC(C)O (configuration not stated)
inactive: [1] 105% | [2] 94.9% | [3] 104% | [4] 104% | [5] 101% | [6] 102% | [7] 107% | [8] 109%

CCCCCSc1ccc2nc(NC(=O)OCC)sc2c1
active: [3] -47%
inactive: [1] 29.7% | [2] 37.2% | [4] 19.6% | [5] 13.9% | [6] 26% | [7] 55% | [8] 19.7%

CC1(C)NC(=S)NC1=O
inactive: [1] 91.6% | [2] 103% | [3] 110% | [4] 96.9% | [5] 99.2% | [6] 102% | [7] 112% | [8] 108%

CCCCS(=O)(=O)c1cc(Nc2ccc(O)c3c2C(=O)c2ccccc2C3=O)ccc1C
active: [3] -85.7%
inactive: [1] 75.6% | [2] 91.6% | [4] 103% | [5] 33.8% | [6] 78.7% | [7] 67% | [8] 73.4%

O=c1c(N=Nc2nccs2)c(-c2ccccc2)[nH]n1-c1nc(-c2ccccc2)cs1
inactive: [1] 43.7% | [2] 19% | [3] 26.7% | [4] 40.2% | [5] 59.1% | [6] 26.9% | [7] 42.2% | [8] 28.5%

C[C@@H](c1ccc2c(c1)[nH]c1ccc(Cl)cc12)c1nc2ccc(Cl)cc2[nH]1
inactive: [1] 19.1% | [2] 68.2% | [3] 106% | [4] 98.7% | [5] 13.8% | [6] 79.7% | [7] 92% | [8] 81.9%

COc1ccc2c(c1)/C(=C1/S/C(=N/c3nnc(C)s3)NC1=O)C(=O)N2Cc1ccc(Br)cc1
inactive: [1] 22% | [2] 42.9% | [3] 39.3% | [4] 44.5% | [5] 35.1% | [6] 19.7% | [7] 46.1% | [8] 27.7%

CCc1c(C)c2ccc(OCC(=O)N=Nc3c(O)[nH]c4ccccc34)c(C)c2oc1=O
active: [1] -53.3% | [3] 0.887% | [4] -29.2% | [5] -4.72% | [6] -7.72% | [7] -2.02% | [8] -23.4%
inactive: [2] 11.3%

CC(C)(C)c1ccc([I+]c2ccc(C(C)(C)C)cc2)cc1
inactive: [1] 11.3% | [4] 14.9% | [7] 13.4%
active: [2] -5.08% | [3] -49.1% | [5] 7.68% | [6] 7.47% | [8] -30.6%

O=C(CN1C(=O)NC(c2ccccc2)(c2ccccc2)C1=O)c1ccc(N2CCCC2)cc1
inactive: [1] 81.2% | [2] 66.4% | [4] 70.2% | [5] 49.8% | [6] 66% | [7] 101% | [8] 65.8%
active: [3] -4.2%

CCC(C)CC(N)O (configuration not stated)
inactive: [1] 137% | [2] 108% | [3] 104% | [4] 108% | [5] 101% | [6] 111% | [7] 112% | [8] 102%

CCOC(=O)C1C(=O)C(=O)N(C(C)C)C1C(=O)OCC (configuration not stated)
inactive: [1] 105% | [2] 119% | [3] 104% | [4] 103% | [5] 99.8% | [6] 110% | [7] 104% | [8] 98.9%

N#CCc1ncc(-c2ccc(C(F)(F)F)cc2)c(NC2CCCCCC2)n1
active: [2] 9.45% [100 µM] | [3] 0.369% [100 µM] | [6] 8.09% [100 µM] | [8] 8.14% [100 µM]
inactive: [1] 20.7% [100 µM] | [4] 19% [100 µM] | [5] 18.4% [100 µM] | [7] 38.1% [100 µM]

NNC(=S)N1N=C(c2cc3ccccc3o2)CC1c1c[nH]c2ccccc12 (configuration not stated)
inactive: [1] 40.3% | [2] 32.2% | [3] 57.8% | [4] 43.8% | [5] 20.7% | [6] 23.8% | [7] 52% | [8] 37.4%
